PubChem BioAssay (EPA / NIEHS)
Records with an inconclusive call do not appear. Active and inactive are the calls of the source. Rule for the calls, unless noted: active = hit-call score of the fitted dose curve at least 0.9, where 1 is the maximum; inconclusive = response in the unintended direction; inactive = score below 0.9.

Assays:
[1] = TOX21_p53_BLA_p2_viability: Viability Assessment in the Tox21 HCT-116 p53 Agonism Beta-lactamase Assay, Phase 2 (AID 2283591);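 note: compound exposure lasted 16 h at 37 °C; actives lower the ATP signal meaning cytotoxicity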
Method in brief: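 HCT-116 p53-bla cells (4000/well) rested 5 h at 37C, then received compounds in DMSO (217-fold dilution) for 16 h at 37C, 5% CO2. After the CCF4 read, CellTiter-Glo was added; ATP luminescence was read after 30 min at room temperature.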

[2] = molecular target: Cellular tumor antigen p53 (Homo sapiens) (UniProt P04637); assay: TOX21_p53_BLA_p2_ratio: Tox21 HCT-116 p53 Agonism Beta-lactamase Assay, Ratio, Phase 2 (AID 2283592)
Cellular tumor antigen p53 (Homo sapiens), sequence (P04637 whole entry, looked up): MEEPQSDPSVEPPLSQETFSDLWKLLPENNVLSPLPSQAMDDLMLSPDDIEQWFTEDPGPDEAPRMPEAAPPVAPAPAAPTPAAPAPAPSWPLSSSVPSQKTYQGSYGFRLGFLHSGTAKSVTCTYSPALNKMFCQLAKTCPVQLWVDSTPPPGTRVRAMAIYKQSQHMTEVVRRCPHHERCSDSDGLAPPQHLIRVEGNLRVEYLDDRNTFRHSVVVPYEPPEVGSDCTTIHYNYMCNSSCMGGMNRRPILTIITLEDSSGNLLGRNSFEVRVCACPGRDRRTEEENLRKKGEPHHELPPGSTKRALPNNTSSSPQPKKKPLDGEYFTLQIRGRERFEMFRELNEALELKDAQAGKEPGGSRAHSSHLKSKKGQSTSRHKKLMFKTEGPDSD
Method in brief: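 HCT-116 cells with p53-responsive beta-lactamase reporter, 4000 cells/well, preincubated 5 h, then compound in DMSO (217-fold dilution) for 16 h at 37C. CCF4-AM substrate 2 h at room temperature; 460/530 nm emission ratio fitted upward versus DMSO.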

[3] = TOX21_p53_BLA_p3_viability: Viability Assessment in the Tox21 HCT-116 p53 Agonism Beta-lactamase Assay, Phase 3 (AID 2283593);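 note: cells exposed to compound for 16 h before reading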
Method in brief: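 HCT-116 cells (4000/well) rested 5 h at 37C, then got DMSO compounds by pin tool (217-fold dilution) for 16 h at 37C, 5% CO2. After the bla read, CellTiter-Glo was added and luminescence read at 30 min, room temperature.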

[4] = molecular target: Cellular tumor antigen p53 (Homo sapiens) (UniProt P04637); assay: TOX21_p53_BLA_p3_ratio: Tox21 HCT-116 p53 Agonism Beta-lactamase Assay, Ratio, Phase 3 (AID 2283596)
Method in brief: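 HCT116 p53-bla cells (4000/well) given compound in DMSO (217-fold dilution) after 5 h, incubated 16 h at 37C. CCF4-AM substrate 2 h at room temperature; 460/530 nm emission ratio, gain fitted against DMSO.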

[5] = TOX21_p53_BLA_p4_viability: Viability Assessment in the Tox21 HCT-116 p53 Agonism Beta-lactamase Assay, Phase 4 (AID 2283597);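 note: hits lower the luminescence signal meaning cytotoxicity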
Method in brief: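 HCT-116 p53-bla cells, 4000/well, dosed after 5 h attachment and incubated 16 h at 37 °C, 5% CO2. Viability from CellTiter-Glo ATP luminescence after 30 min at room temperature, taken after the beta-lactamase read; loss of signal indicates cytotoxicity.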

[6] = molecular target: Cellular tumor antigen p53 (Homo sapiens) (UniProt P04637); assay: TOX21_p53_BLA_p5_ratio: Tox21 HCT-116 p53 Agonism Beta-lactamase Assay, Ratio, Phase 5 (AID 2283599)
Method in brief: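 HCT-116 cells carrying a p53-inducible beta-lactamase reporter were seeded at 4000 cells/well and dosed after 5 h with compound in DMSO (217-fold dilution). After 16 h at 37C, CCF4-AM substrate was added for 2 h, and the 460/530 nm emission ratio was scored as gain-of-signal versus DMSO.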

[7] = TOX21_p53_BLA_p5_viability: Viability Assessment in the Tox21 HCT-116 p53 Agonism Beta-lactamase Assay, Phase 5 (AID 2283600)
Method in brief: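 HCT-116 p53 beta-lactamase reporter cells, 4000/well, were exposed to compound (pin transfer, 217-fold dilution) for 16 hours at 37C. Cellular ATP was read by CellTiter-Glo luminescence after 30 min at room temperature.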

[8] = molecular target: Cellular tumor antigen p53 (Homo sapiens) (UniProt P04637); assay: TOX21_p53_BLA_p4_ratio: Tox21 HCT-116 p53 Agonism Beta-lactamase Assay, Ratio, Phase 4 (AID 2283601)
Method in brief: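 HCT116 cells carrying an inducible beta-lactamase reporter were plated at 4000 cells/well, rested 5 h, then exposed to compounds in DMSO (217-fold dilution) for 16 h at 37C. CCF4-AM substrate was loaded 2 h at room temperature; 460/530 nm emission ratio scored gain-of-signal versus DMSO.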

[9] = system: Brachyury (BRA) Protein Expression, Deisenroth Lab, TBXT (gene 6862); assay: CCTE_Deisenroth_DEVTOX-GLR_legacy_Bra: (Legacy) CCTE's DevTox GLR-Endo Assay Evaluation of Brachyury (BRA) Protein Expression, Deisenroth Lab (AID 2284329; active = hit-call score of the fitted dose curve at least 0.9, where 1 is the maximum; inactive = score below 0.9)
Method in brief: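 RUES2-GLR human pluripotent cells differentiated 48 h with two 24-h-interval chemical exposures (1 nM - 200 uM, 10 points); fixed, nuclear-stained, imaged. Bra+ cell percentage (intensity 5x BMAD above pluripotent control median) fitted relative to 0.2% DMSO.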

[10] = CCTE_Deisenroth_DEVTOX-GLR_legacy_CellCount: (Legacy) Viability Assessment in CCTE's DevTox GLR-Endo Assay, Deisenroth Lab (AID 2284331; active = hit-call score of the fitted dose curve at least 0.9, where 1 is the maximum; inactive = score below 0.9); conditions: actives raise or lower the signal
Method in brief: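 Nuclei count by fluorescence high-content imaging (5 fields/well) after 48 h differentiation of RUES2-GLR cells. Two exposures, 24 h apart; 1 nM - 200 uM series; n=4. Bidirectional fit vs DMSO.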

[11] = system: SRY-box transcription factor 17 (SOX17) Protein Expression, Deisenroth Lab, SOX17 (gene 64321); assay: CCTE_Deisenroth_DEVTOX-GLR_legacy_Sox17: (Legacy) CCTE's DevTox GLR-Endo Assay Evaluation of SRY-box transcription factor 17 (SOX17) Protein Expression, Deisenroth Lab (AID 2284341; active = hit-call score of the fitted dose curve at least 0.9, where 1 is the maximum; inactive = score below 0.9); conditions: actives raise or lower the signal
Method in brief: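 RUES2-GLR human pluripotent cells, seeded 24 h, then differentiated 48 h in defined media with two chemical exposures 24 h apart (1 nM - 200 uM, 10 points). Sox17+ fraction from high-content fluorescence imaging; bidirectional fit versus 0.2% DMSO.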

[12] = system: SRY-box transcription factor 2 (SOX2) Protein Expression, Deisenroth Lab, SOX2 (gene 6657); assay: CCTE_Deisenroth_DEVTOX-GLR_legacy_Sox2: (Legacy) CCTE's DevTox GLR-Endo Assay Evaluation of SRY-box transcription factor 2 (SOX2) Protein Expression, Deisenroth Lab (AID 2284346; active = hit-call score of the fitted dose curve at least 0.9, where 1 is the maximum; inactive = score below 0.9)
Method in brief: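 RUES2-GLR human pluripotent cells seeded 24 h, then differentiated 48 h in defined media with two chemical doses 24 h apart (10-point, 1 nM–200 uM). Fixed, nuclear-stained, imaged; % Sox2+ cells (>5x BMAD over endoderm control median), DMSO-subtracted, fitted upward.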

[13] = system: SRY-box transcription factor 2 (SOX2) Protein Expression, Deisenroth Lab, SOX2 (gene 6657); assay: CCTE_Deisenroth_DEVTOX-GLR_Endo_SOX2: CCTE's DevTox GLR-Endo Assay Evaluation of SRY-box transcription factor 2 (SOX2) Protein Expression, Deisenroth Lab (AID 2284412)
Method in brief: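 RUES2-GLR human pluripotent cells were seeded 24 h, then differentiated 48 h with two chemical exposures 24 h apart. Cells were fixed, nuclei stained and imaged by high-content microscopy. Endpoint is %SOX2+ cells over cell count, minus 0.2% DMSO control; 10-point series 1 nM–200 uM.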

[14] = system: SRY-box transcription factor 17 (SOX17) Protein Expression, Deisenroth Lab, SOX17 (gene 64321); assay: CCTE_Deisenroth_DEVTOX-GLR_Endo_SOX17: CCTE's DevTox GLR-Endo Assay Evaluation of SRY-box transcription factor 17 (SOX17) Protein Expression, Deisenroth Lab (AID 2284413; active = hit-call score of the fitted dose curve at least 0.9, where 1 is the maximum; inactive = score below 0.9)
Method in brief: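 Endpoint: % change in SOX17+ fraction (SOX17+ cells / cell count) vs 0.2% DMSO solvent control. RUES2-GLR reporter cells, 48 h endoderm differentiation, two doses at 24 h intervals, high-content fluorescence imaging, 5 fields/well.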

[15] = CCTE_Deisenroth_DEVTOX-GLR_Endo_CellCount: Viability Assessment in CCTE's DevTox GLR-Endo Assay, Deisenroth Lab (AID 2284420; active = hit-call score of the fitted dose curve at least 0.9, where 1 is the maximum; inactive = score below 0.9)
Method in brief: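 RUES2-GLR pluripotent cells seeded 24 h, then differentiated 48 h in defined media with two chemical exposures 24 h apart. Nuclei counted by high-content imaging; 10-point 1 nM–200 uM series; percent change versus 0.2% DMSO.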

[16] = CCTE_Deisenroth_DEVTOX-GLR_Pluri_CellCount: Viability Assessment in CCTE's DevTox GLR-Pluri Assay Evaluation of Total Cell Counts, Deisenroth Lab (AID 2284430; active = hit-call score of the fitted dose curve at least 0.9, where 1 is the maximum; inactive = score below 0.9)
Method in brief: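 RUES2-GLR human pluripotent cells, seeded 24 h, then differentiated 48 h with two chemical exposures 24 h apart; 10-point series 1 nM - 200 uM. Fixed, nuclear-stained, imaged (5 fields/well); nuclei count as % change vs 0.2% DMSO.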

Measured: AC50

COc1cc2c(Nc3ccc(Br)cc3F)ncnc2cc1OCC1CCN(C)CC1
active: [9] 8.49 µM | [10] 4.51 µM | [11] 4.92 µM | [12] 7.85 µM | [13] 8.62 µM | [14] 4.83 µM | [15] 4.46 µM
inactive: all other assays above

C[N+]1(C)CCCC(OC(=O)C(O)(c2ccccc2)c2ccccc2)C1 (centres undefined)
inactive: [1] | [2] | [3] | [4] | [5] | [6] | [8]

C[C@@H]1C[C@H]2O[C@@]3(O[C@@H]2C(C)(C)O)[C@H](O)[C@@]2(C)[C@@H]4CC[C@H]5C(C)(C)[C@@H](O[C@@H]6OC[C@@H](O)[C@H](O)[C@H]6O)CC[C@@]56C[C@@]46CC[C@]2(C)[C@@H]13
inactive: [1] | [2] | [3] | [4] | [5] | [6] | [8]

CC(C)(S)C(=O)N[C@@H](CS)C(=O)O
inactive: [1] | [2] | [3] | [4] | [5] | [6] | [8]

Nc1nc2[nH]cc(CCc3ccc(C(=O)N[C@@H](CCC(=O)O)C(=O)O)cc3)c2c(=O)[nH]1
inactive: [1] | [2] | [3] | [4] | [5] | [6] | [8]

CC[C@H](NC(C)C)[C@H](O)c1ccc(O)c2[nH]c(=O)ccc12
inactive: [1] | [2] | [3] | [4] | [5] | [6] | [8]

Cc1ccc2c(ccc3ccccc32)c1
inactive: [1] | [2] | [3] | [4] | [5] | [6] | [8]

Cn1cc(NC(=O)c2cc(NC(=O)c3cc(NC=O)cn3C)cn2C)cc1C(=O)NCCC(=N)N
inactive: [1] | [2] | [3] | [4] | [5] | [6] | [8]

OCC(O)CS (centres undefined)
inactive: [1] | [2] | [3] | [4] | [5] | [6] | [8]

CC[C@H]1OC(=O)[C@H](C)[C@@H](O[C@H]2C[C@@](C)(OC)[C@@H](O)[C@H](C)O2)[C@H](C)[C@@H](O[C@@H]2O[C@H](C)C[C@H](N(C)C)[C@H]2O)[C@](C)(OC)C[C@@H](C)C(=O)[C@H](C)[C@@H](O)[C@]1(C)O
inactive: [1] | [2] | [3] | [4] | [5] | [6] | [8]
